Data reported in PubChem BioAssay AID1053115 (Broad Institute, 2014).
Measured potencies and affinities stand elsewhere. The source made the active and inactive calls.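 How the source made its calls: active means cytotoxic compounds whose fitted half-maximal concentration is at most twice the top valid tested dose; inconclusive means flat curve showing 30 to 70% signal loss, or poor fit; inactive means the rest.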

test: viability loss in A549 lung cells – cell-based, 24 h, CellTiter-Glo luminescence, cherry-picks, cytotoxicity control, dose response (AID 1053115); settings: CellTiter-Glo ATP luminescence; series mostly up to 30 µM

| SMILES | outcome |
| --- | --- |
| C[C@H](O)C#Cc1ccc2c(c1)O[C@H](CN(C)Cc1ccccc1)[C@@H](C)CN([C@@H](C)CO)S2(=O)=O | inactive |
| CN1c2ccc(C#Cc3cccnc3)cc2[C@@H]2[C@@H](CCN2C(=O)C2CCC2)[C@H]1CO | inactive |
| C[C@H](CO)N1C[C@H](C)[C@@H](CN(C)S(=O)(=O)c2ccc(Cl)cc2)Oc2c(NS(=O)(=O)c3cn(C)cn3)cccc2C1=O | inactive |
| C[C@H]1CCCCO[C@H](CN(C)S(=O)(=O)c2ccc(Cl)cc2)[C@@H](C)CN([C@@H](C)CO)C(=O)c2cc(NC(=O)Nc3ccc(F)cc3)ccc2O1 | inactive |
| C[C@@H](O)C#Cc1ccc2c(c1)O[C@@H](CN(C)Cc1ccncc1)[C@@H](C)CN([C@@H](C)CO)S2(=O)=O | inactive |
| C[C@@H]1CN([C@H](C)CO)S(=O)(=O)c2ccc(C#C[C@@H](C)O)cc2O[C@@H]1CN(C)Cc1ccc(-c2ccccc2)cc1 | inactive |
| C[C@H](O)C#Cc1ccc2c(c1)O[C@H](CN(C)Cc1ccccc1)[C@H](C)CN([C@@H](C)CO)S2(=O)=O | inactive |
| C[C@@H]1CN([C@@H](C)CO)S(=O)(=O)c2ccc(C#C[C@@H](C)O)cc2O[C@@H]1CN(C)Cc1ccccc1 | inactive |
| C[C@@H]1CN([C@H](C)CO)S(=O)(=O)c2ccc(C#C[C@@H](C)O)cc2O[C@@H]1CN(C)Cc1ccccc1 | inactive |
| CO[C@H]1CN(C)C(=O)c2ccc(NC(=O)c3ccc(F)cc3)cc2OC[C@H](C)N(C(=O)c2ccc(F)cc2)C[C@@H]1C | inactive |
| C[C@H](CO)N1C[C@H](C)[C@@H](CN(C)Cc2ccccc2)Oc2cc(C#C[C@@H](C)O)ccc2S1(=O)=O | inactive |
